From PubChem BioAssay
Shown are actives, neighbours in structure and some others; about 3% of the full set was active somewhere.
S16 F2sN tox: toxic to S16 Pmp22-F2sN Schwann cells; S16 Pmp22-F2sN Schwann cells viability, CellTiter-Glo, 24 h; Potency, µM (titrated, usually from 57.5 µM), hits mostly cytotoxic; actives 0.48% (n = 43,000); further: nearly all actives have a fitted effect of over 65% in size
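S16 Pmp22-F2sN Schwann cells (500-1,000/well) in phenol-red-free DMEM with 10% FBS received 23 nL compound by pin tool for 24 h at 37 °C. Viability was then read as CellTiter-Glo luminescence after 15 min at room temperature.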
GALC G270D up: galactocerebrosidase G270D activity enhancement, cell-based; P54803; 145M-Twi-hGALC-G270D cells (Twitcher mouse brain line with human GALC G270D), HMU-beta-Gal fluorescence, 48 h; Potency, µM (series often up to 57.5 µM), usual class: activators; actives 0.1% (n = 45,000); AID 1159614; further: nearly all actives have a fitted effect of over 65% in size
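Brain-derived Twitcher mouse 145M-Twi cells stably expressing human GALC-G270D or wild-type GALC, treated live, then residual GALC activity read by fluorescence of HMU-b-Gal substrate (0.1 mM final) in citrate-phosphate buffer pH 5.2 with sodium taurocholate. Signal increase indicates enhancement.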
p53null 39C kill: selectivity test: cytotoxicity in p53 null cells, nonpermissive temperature; H1299 p53-null (neo) cells, 39C, ATPlite viability, 24 h; Potency, µM (titrated, usually from 46.1 µM), actives largely listed as cytotoxic; actives 0.97% (n = 55,000); AID 904; further: nearly all actives have a fitted effect of over 50% in size
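Temperature-shift cytotoxicity format: compound titrations on p53-null or A138V-expressing H1299 cells held 24 hr at 39C, cell ATP then measured, AC50 from Hill model.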
mTORC1 inh: reduces mTORC1 signaling in Tsc2 and p53 null MEF cells. Tsc2-/- p53-/- MEF, phospho-rpS6 immunofluorescence/PI, 24 h. Potency, µM (series often up to 38.3 µM), actives largely listed as inhibitors. actives 0.78% (n = 44,000); further: nearly all actives have a fitted effect of over 50% in size
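Tsc2-/-, p53-/- mouse embryonic fibroblasts (empty-vector line) exposed to compound 24 hrs at 37 C, fixed, immunostained for phospho-rpS6 and counterstained with propidium iodide. Acumen laser scanning gives % positive cells from Alexa 488/PI ratio, thresholded using 7.5 nM rapamycin; PI count gives viability.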
PMP22 txn: PMP22 gene transcription modulation. S16 Pmp22-F2sN Schwann cells, FLuc/NLuc coincidence luminescence, 24 h. Potency, µM (highest dose often 57.5 µM), usual class: inhibitors. actives 2% (n = 43,000). AID 1508649; active means clear falling dose curves in both reporters; inconclusive means both reporters move, but less clearly or upward; inactive means either reporter flat; the % is the NLuc reporter signal
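S16 Schwann cells carrying FLuc/NLuc coincidence reporter in the Pmp22 3' UTR treated with compound 24 h at 37C; FLuc then NLuc luminescence read sequentially by dual-luciferase reagents.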
p53null 32C tox: kills p53 null cells at the permissive temperature. H1299-neo p53 null cells, ATP luminescence, 24 h, 32C. Potency, µM (series often up to 46.1 µM), actives largely listed as cytotoxic. actives 0.62% (n = 55,000). AID 903; further: nearly all actives have a fitted effect of over 55% in size
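H1299-neo (p53 null) cells, 600/well, treated 24 h at 32C with compound up to 46 uM; ATPlite luminescence viability, normalized to DMSO and 100 uM tamoxifen; AC50 by Hill fit.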
NLuc sat counter: inhibits NanoLuc at saturating substrate, PMP22 counter-screen; shares compounds with PMP22 txn; Secreted NLuc enzyme (filtered S16 cell medium), Nano-Glo luminescence; Potency, µM (top dose mostly 57.5 µM), most hits filed as inhibitors; actives 4% (n = 690); AID 1508638
NLuc Km counter: inhibits NanoLuc under Km conditions, PMP22 counter-screen; shares compounds with PMP22 txn; secreted NLuc enzyme, coelenterazine luminescence, Km conditions; Potency, µM (top dose mostly 57.5 µM), actives largely listed as inhibitors; actives 5% (n = 690); AID 1508639
FLuc ctr PMP22: counter-screen for PMP22 expression modulators: firefly luciferase inhibition; shares compounds with PMP22 txn; purified P. pyralis FLuc, luminescence, 10 min; Potency, µM (series often up to 57.5 µM), usual class: inhibitors; 690 tested, under 10 active
Target sequence (P08659 whole entry, looked up): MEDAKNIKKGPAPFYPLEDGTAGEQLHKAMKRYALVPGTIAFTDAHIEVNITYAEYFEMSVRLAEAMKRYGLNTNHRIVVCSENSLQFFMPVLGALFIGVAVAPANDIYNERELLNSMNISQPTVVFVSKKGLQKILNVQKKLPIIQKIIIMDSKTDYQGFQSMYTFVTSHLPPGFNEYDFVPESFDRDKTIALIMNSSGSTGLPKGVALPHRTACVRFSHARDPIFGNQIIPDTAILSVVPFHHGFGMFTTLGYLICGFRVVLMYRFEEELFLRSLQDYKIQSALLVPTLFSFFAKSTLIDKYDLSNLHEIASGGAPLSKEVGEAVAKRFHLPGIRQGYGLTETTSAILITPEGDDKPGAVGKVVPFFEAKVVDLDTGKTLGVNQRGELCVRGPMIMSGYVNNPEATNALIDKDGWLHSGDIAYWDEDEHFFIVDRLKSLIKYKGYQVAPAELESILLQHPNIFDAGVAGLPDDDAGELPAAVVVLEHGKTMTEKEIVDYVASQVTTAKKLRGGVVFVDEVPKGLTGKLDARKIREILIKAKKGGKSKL
S16 viab conf: confirmation of cytotoxicity in S16 Pmp22-F2sN Schwann cells (luciferase reporters placed in the Pmp22 gene) | shares compounds with PMP22 txn | AID 1508641 | actives 7% (n = 690) | Potency, µM (highest dose often 57.5 µM), actives largely listed as cytotoxic | S16 Schwann cells viability, CellTiter-Glo ATP luminescence, 24 h
PMP22 txn cnf: PMP22 transcription modulation, confirmatory | Potency, µM (highest dose often 57.5 µM), usual class: inhibitors | shares compounds with PMP22 txn | S16 Schwann cells Pmp22-F2sN, dual luciferase, 24 h | actives 22% (n = 690); active means clear falling dose curves in both reporters; inconclusive means both reporters move, but less clearly or upward; inactive means either reporter flat; the % is the FLuc reporter signal
PMP22 HiBiT cnf: rat PMP22 protein level modulation, confirmatory; 95 tested, under 10 active; Potency, µM (highest dose often 27.9 µM), most hits filed as inhibitors; S16 Schwann cells Pmp22-HiBiT, luminescence, 48 h; shares compounds with PMP22 txn
Target sequence (P25094 whole entry, looked up): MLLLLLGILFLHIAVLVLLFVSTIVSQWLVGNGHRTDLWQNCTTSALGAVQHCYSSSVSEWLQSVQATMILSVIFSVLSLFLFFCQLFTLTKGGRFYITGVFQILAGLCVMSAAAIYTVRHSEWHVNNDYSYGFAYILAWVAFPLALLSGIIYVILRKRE
A number is an active result; - = inactive; ? = inconclusive; . = no result given; [ ] = remark or other dose. Unless noted, the call rests on the fitted dose curve; in most records, active means well fitted curve in the direction sought with a large enough effect; inconclusive means small, poorly fitted or top-dose-only effect, or another doubt; inactive means no such curve, though single readings can be large; an effect the other way counts as inactive or inconclusive.

SMILES	S16 F2sN tox	GALC G270D up	p53null 39C kill	mTORC1 inh	PMP22 txn	p53null 32C tox	NLuc sat counter	NLuc Km counter	FLuc ctr PMP22	S16 viab conf	PMP22 txn cnf	others
COCCCNC(=O)c1ccc(Cn2c(=O)c3ccccc3n(Cc3ccccc3C)c2=O)cc1	-	-	-	-	?	-	.	.	.	.	.
Fc1ccc(Nc2c3c(nc4ccccc24)CCC3)cc1	-	-	?	-	13.9µM	-	?	-	-	-	18.3µM
CC(=O)Nc1cccc(-c2nnc(SCC(=O)c3cc([N+](=O)[O-])ccc3Cl)o2)c1	-	-	?	?	14.1µM	-	12.2µM	7.69µM	?	?	18.3µM
CCc1ccc(NCc2cc3cc(OC)c(OC)cc3n(CC(=O)Nc3cc(C)ccc3C)c2=O)cc1	-	?	-	-	11.3µM	-	-	-	-	-	?
Cc1ccccc1C(=O)Nc1c2c(nc3ccccc13)CCCC2	.	.	.	.	.	-	.	.	.	.	.
Cc1c(C(=O)OC2CCCCC2)[nH]c2c1C(=O)CC(c1ccc(F)cc1)C2 (stereo not drawn)	-	-	-	-	?	-[9.22 µM]	.	.	.	.	.
O=S(=O)(NCc1ccc(F)cc1)c1ccc(N2CCCCS2(=O)=O)cc1	?	-	-	-	12µM	-	-	-	-	-	-
Cc1cc(=O)n2nc(N3CCC(C(=O)Nc4ccc(Br)cc4F)CC3)sc2n1	-	-	-	-	-	-	.	.	.	.	.
CCOCCCn1c(=N)c(C(=O)NCC2CCCO2)cc2c(=O)n3cccc(C)c3nc21 (stereo not drawn)	-	-	-	-	16.3µM	-	-	-	-	-	?
Cc1ccc(NC(=O)CSc2nc3n[nH]c(C)c3c(=N)n2-c2ccccc2C)cc1C	-	-	-	-	17µM	-	?	?	-	-	-
COCCCn1c(=N)c(C(=O)NCc2ccco2)cc2c(=O)n3ccccc3nc21	-	-	-	-	?	-	.	.	.	.	.
COc1ccc(C(Nc2ccccn2)c2ccc3ccc(C)nc3c2O)cc1C (stereo not drawn)	?	-	?	-	?	?	.	.	.	.	.
Cc1ccc(CNC(=O)c2ccc(Cn3c(=O)c4ccccc4n(CC(=O)Nc4c(C)cc(C)cc4C)c3=O)cc2)cc1	?	-	?	-	16µM	?	-	-	-	?	7.9µM	PMP22 HiBiT cnf=?
COCCCn1c(=N)c(C(=O)NCc2ccco2)cc2c(=O)n3cccc(C)c3nc21	-	-	-	-	14.1µM	-	-	-	-	?	?
CCc1nn(CC(=O)N(CC)Cc2ccccc2)c(=O)c2cc3occc3n12	-	-	-	-	?	-	-	?	-	-	-
COc1ccc(CN2CCN(Cc3cc(=O)oc4cc(C)ccc34)CC2)c(OC)c1OC	?	-	?	?	16.8µM	-	-	-	-	-	-
O=S(=O)(c1ccc(-c2cc(C(F)(F)F)on2)s1)N1CCN(c2ccccc2F)CC1	-	-	-	-	?	-	.	.	.	.	.
Cc1ccc(OCC(=O)Nc2ccc3[nH]c(=O)sc3c2)cc1	-	-	-	-	15µM	-	-	-	-	-	?
CCC(=O)N1CCc2cc(Br)cc(S(=O)(=O)N3CCC(C(=O)NC(C)(C)C)CC3)c21	-	-	-	-	-	-	-	-	-	-	-
COc1ccc(-c2noc(CN3CCN(c4ccccc4OC)CC3)n2)cc1OC	?	-	-	-	-	-	.	.	.	.	.
CCc1nn(CC(=O)NCCN(CC)CC)c(=O)c2cc3occc3n12	?	-	-	-	-	-	.	.	.	.	.
C/C(=N\NC(=O)CSCc1ccccc1Cl)c1cccc(NC(=O)c2ccccc2)c1	.	.	-	.	.	-	.	.	.	.	.
COc1cc2c(cc1OC)C(COc1ccc3c(C)cc(=O)oc3c1)N(C(=O)c1ccc(Cl)cc1)CC2 (stereo not drawn)	?	-	-	-	-	-	.	.	.	.	.
CCOc1ccc(C(=O)N2CCc3cc(OC)c(OC)cc3C2COc2ccc3c(C)cc(=O)oc3c2)cc1OCC (stereo not drawn)	-	-	-	-	13.4µM	-	-	-	-	-	-
CCOC(=O)c1ccc(NC(=O)Cc2ccc(-n3c(CC)nc4cccnc43)cc2)cc1	-	-	-	-	?	-	-	?	-	?	-
SMILES	S16 F2sN tox	GALC G270D up	p53null 39C kill	mTORC1 inh	PMP22 txn	p53null 32C tox	NLuc sat counter	NLuc Km counter	FLuc ctr PMP22	S16 viab conf	PMP22 txn cnf	others
COCCCNC(=O)c1ccc(Cn2c(=O)c3ccccc3n(Cc3ccc(Cl)cc3)c2=O)cc1	?	-	-	-	11.3µM	-	?	?	-	-	-
COc1ccc(CNC(=O)CN2C(=O)CSc3ccc(S(=O)(=O)N4CCCC4)cc32)cc1	-	-	-	-	-	-	.	.	.	.	.
Cc1c2cnn(CC(=O)O)c(=O)c2c(C)n1Cc1cccc(Cl)c1	-	-	-	-	-	-	.	.	.	.	.
CC(=O)N1c2ccc(S(=O)(=O)NCC3CCC(C(=O)Nc4ccccc4C)CC3)cc2CC1C (stereo not drawn)	-	-	-	-	-	-	.	.	.	.	.
Cc1ccc(F)cc1NC(=O)CSc1nc(-c2cccs2)cc(C(F)(F)F)n1	-	-	?	?	14.1µM	-	-	-	-	-	-
CCc1ccccc1Nc1nn2c(=O)c3ccc(C(=O)Nc4cc(C)cc(C)c4)cc3nc2s1	-	-	-	-	7.27µM	-	-	?	-	21.7µM	11.5µM	PMP22 HiBiT cnf=-
